Source: the supplement of paper PMC9254222
Over roughly 1,100 compounds, “Renilla luciferase signal (cell health) relative to plate median” has its median near 0.97; the highest 2% begin near 1.6. For the sample, the highest values were picked, then their nearest neighbours and some compounds at random.

System: HEK293T (UBE3A T485A transfected, BAR Wnt reporter)
Assay: Renilla luciferase signal (cell health) relative to plate median (fold (linear ratio)); higher = higher Renilla signal
Details: 24 h
Procedure, shortened: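 Wnt activity (firefly/Renilla ratio) and cell health (raw Renilla) were read with Dual-Glo luciferase and median-centred plate by plate. HEK293T cells, at 4500 cells/well in white 384-well plates with DMEM plus 10% FBS at 37°C and 5% CO2, carried a transfected BAR firefly luciferase Wnt reporter, TK-Renilla and an expression plasmid. The chemicals were applied by robot at 0.01–100 uM for 24 h, beginning four hours after transfection, and results were averaged across four biological replicates.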

COC(=O)c1ccccc1N [Methyl 2-aminobenzoate] was tested, and the Renilla luciferase signal (concentration: 0.1 uM) was 1.09, the Renilla luciferase signal (concentration: 1 uM) was 1.07 and the Renilla luciferase signal (concentration: 10 uM) was 1.11. The Renilla luciferase signal (concentration: 100 uM) was 1.51.
For CCSC(=O)N(CC)C1CCCCC1 [Cycloate], the Renilla luciferase signal (concentration: 0.01 uM) was 0.797, the Renilla luciferase signal (concentration: 0.1 uM) was 0.996 and the Renilla luciferase signal (concentration: 1 uM) was 0.924. For the same molecule, the Renilla luciferase signal (concentration: 10 uM) was 1.01 and the Renilla luciferase signal (concentration: 100 uM) was 1.15.
O=C(O)COc1nc(Cl)c(Cl)cc1Cl [Triclopyr] showed a Renilla luciferase signal (concentration: 0.01 uM) of 0.99, a Renilla luciferase signal (concentration: 0.1 uM) of 0.979 and a Renilla luciferase signal (concentration: 1 uM) of 0.95. The Renilla luciferase signal (concentration: 10 uM) was 1.02 and the Renilla luciferase signal (concentration: 100 uM) was 1.84.
For [Na+].[O-][Cl+][O-] [Sodium chlorite], the Renilla luciferase signal (concentration: 0.1 uM) was 1.07, the Renilla luciferase signal (concentration: 1 uM) was 0.996 and the Renilla luciferase signal (concentration: 10 uM) was 1.06. For the same molecule, the Renilla luciferase signal (concentration: 100 uM) was 1.34.
In the case of CN=C=S [Methyl isothiocyanate], the Renilla luciferase signal (concentration: 0.01 uM) is reported as 0.842, the Renilla luciferase signal (concentration: 0.1 uM) is reported as 0.902 and the Renilla luciferase signal (concentration: 1 uM) is reported as 0.962. For the same molecule, the Renilla luciferase signal (concentration: 10 uM) was 1.06 and the Renilla luciferase signal (concentration: 100 uM) was 1.71.
CN1COCN(Cc2cnc(Cl)s2)C1=N[N+](=O)[O-] [Thiamethoxam] gave a Renilla luciferase signal (concentration: 0.01 uM) of 1.14, a Renilla luciferase signal (concentration: 0.1 uM) of 1.09 and a Renilla luciferase signal (concentration: 1 uM) of 1.1. For the same molecule, the Renilla luciferase signal (concentration: 10 uM) was 0.959 and the Renilla luciferase signal (concentration: 100 uM) was 2.15.
For ClC1=C(Cl)C2(Cl)C3C4CC(C5OC45)C3C1(Cl)C2(Cl)Cl (stereo unspecified) [Endrin], the Renilla luciferase signal (concentration: 0.1 uM) was 0.878, the Renilla luciferase signal (concentration: 1 uM) was 0.941 and the Renilla luciferase signal (concentration: 10 uM) was 0.842. For the same molecule, the Renilla luciferase signal (concentration: 100 uM) was 0.349.
CN(C)c1ccc(C(=O)c2ccc(N(C)C)cc2)cc1 [Michler's ketone] showed a Renilla luciferase signal (concentration: 0.1 uM) of 1.09, a Renilla luciferase signal (concentration: 1 uM) of 1.03 and a Renilla luciferase signal (concentration: 10 uM) of 0.702. For the same molecule, the Renilla luciferase signal (concentration: 100 uM) was 0.267.
In the case of CC(C)C1(C)N=C(c2nc3ccccc3cc2C(=O)O)NC1=O (stereo unspecified) [Imazaquin], the Renilla luciferase signal (concentration: 0.01 uM) is reported as 1.09, the Renilla luciferase signal (concentration: 0.1 uM) is reported as 1.09 and the Renilla luciferase signal (concentration: 1 uM) is reported as 1.07. It also gave a Renilla luciferase signal (concentration: 10 uM) of 1.06 and a Renilla luciferase signal (concentration: 100 uM) of 1.38.
Work on Cc1[nH]c(=O)n(C(C)(C)C)c(=O)c1Cl [Terbacil] yielded a Renilla luciferase signal (concentration: 0.01 uM) of 0.884, a Renilla luciferase signal (concentration: 0.1 uM) of 0.706 and a Renilla luciferase signal (concentration: 1 uM) of 0.903. The Renilla luciferase signal (concentration: 10 uM) was 0.738 and the Renilla luciferase signal (concentration: 100 uM) was 1.53.
Molecule CCCCN(CC)c1c([N+](=O)[O-])cc(C(F)(F)F)cc1[N+](=O)[O-] [Benfluralin] has a Renilla luciferase signal (concentration: 0.01 uM) of 1.12, a Renilla luciferase signal (concentration: 0.1 uM) of 0.838 and a Renilla luciferase signal (concentration: 1 uM) of 0.99. It also gave a Renilla luciferase signal (concentration: 10 uM) of 0.917 and a Renilla luciferase signal (concentration: 100 uM) of 1.31.
CCOP(=S)(OCC)Oc1ccc2c(C)c(Cl)c(=O)oc2c1 [Coumaphos] showed a Renilla luciferase signal (concentration: 0.01 uM) of 1.01, a Renilla luciferase signal (concentration: 0.1 uM) of 1.11 and a Renilla luciferase signal (concentration: 1 uM) of 1. It also gave a Renilla luciferase signal (concentration: 10 uM) of 1.04 and a Renilla luciferase signal (concentration: 100 uM) of 0.717.
Molecule Nc1cnn(-c2ccccc2)c(=O)c1Cl [Chloridazon] has a Renilla luciferase signal (concentration: 0.01 uM) of 0.928, a Renilla luciferase signal (concentration: 0.1 uM) of 0.982 and a Renilla luciferase signal (concentration: 1 uM) of 0.916. The Renilla luciferase signal (concentration: 10 uM) was 1.1 and the Renilla luciferase signal (concentration: 100 uM) was 1.34.
In the case of COP(=O)(OC)OC=C(Cl)Cl [Dichlorvos], the Renilla luciferase signal (concentration: 0.01 uM) is reported as 1.12, the Renilla luciferase signal (concentration: 0.1 uM) is reported as 0.778 and the Renilla luciferase signal (concentration: 1 uM) is reported as 0.818. For the same molecule, the Renilla luciferase signal (concentration: 10 uM) was 0.853 and the Renilla luciferase signal (concentration: 100 uM) was 0.717.
Molecule COc1cc(OC)nc(Sc2cccc(Cl)c2C(=O)[O-])n1.[Na+] [Pyrithiobac-sodium] has a Renilla luciferase signal (concentration: 0.01 uM) of 1.11, a Renilla luciferase signal (concentration: 0.1 uM) of 1.16 and a Renilla luciferase signal (concentration: 1 uM) of 0.967. The Renilla luciferase signal (concentration: 10 uM) was 1.07 and the Renilla luciferase signal (concentration: 100 uM) was 1.69.
CCCOC/C(=N\c1ccc(Cl)cc1C(F)(F)F)n1ccnc1 [Triflumizole] was tested, and the Renilla luciferase signal (concentration: 0.01 uM) was 0.984, the Renilla luciferase signal (concentration: 0.1 uM) was 0.937 and the Renilla luciferase signal (concentration: 1 uM) was 0.992. It also gave a Renilla luciferase signal (concentration: 10 uM) of 0.929 and a Renilla luciferase signal (concentration: 100 uM) of 1.45.
With O=C(NC(=O)c1c(F)cccc1F)Nc1ccc(OC(F)(F)C(F)OC(F)(F)F)c(Cl)c1 (stereo unspecified) [Novaluron] the Renilla luciferase signal (concentration: 0.01 uM) was 1.08, the Renilla luciferase signal (concentration: 0.1 uM) was 0.982 and the Renilla luciferase signal (concentration: 1 uM) was 0.998. The Renilla luciferase signal (concentration: 10 uM) was 0.935 and the Renilla luciferase signal (concentration: 100 uM) was 1.48.
With CCOP(=S)(Oc1cnc(C(C)(C)C)nc1)OC(C)C (stereo unspecified) [Tebupirimfos] the Renilla luciferase signal (concentration: 0.01 uM) was 1.07, the Renilla luciferase signal (concentration: 0.1 uM) was 1.22 and the Renilla luciferase signal (concentration: 1 uM) was 1.16. It also gave a Renilla luciferase signal (concentration: 10 uM) of 1.08 and a Renilla luciferase signal (concentration: 100 uM) of 1.4.
COC(=O)N(OC)c1ccccc1COc1ccn(-c2ccc(Cl)cc2)n1 [Pyraclostrobin] showed a Renilla luciferase signal (concentration: 0.01 uM) of 1.35, a Renilla luciferase signal (concentration: 0.1 uM) of 0.995 and a Renilla luciferase signal (concentration: 1 uM) of 0.707. The Renilla luciferase signal (concentration: 10 uM) was 0.149 and the Renilla luciferase signal (concentration: 100 uM) was 0.113.
Work on CCCCOC(=O)c1ccccc1C(=O)OCCCC [Dibutyl phthalate] yielded a Renilla luciferase signal (concentration: 0.01 uM) of 1.02, a Renilla luciferase signal (concentration: 0.1 uM) of 1.04 and a Renilla luciferase signal (concentration: 1 uM) of 1.02. It also gave a Renilla luciferase signal (concentration: 10 uM) of 1.03 and a Renilla luciferase signal (concentration: 100 uM) of 0.11.
Work on CCc1cnc(C2=NC(C)(C(C)C)C(=O)N2)c(C(=O)O)c1 (stereo unspecified) [Imazethapyr] yielded a Renilla luciferase signal (concentration: 0.01 uM) of 1.11, a Renilla luciferase signal (concentration: 0.1 uM) of 0.962 and a Renilla luciferase signal (concentration: 1 uM) of 0.96. It also gave a Renilla luciferase signal (concentration: 10 uM) of 0.991 and a Renilla luciferase signal (concentration: 100 uM) of 1.58.
ClC1=C(Cl)C2(Cl)C3C4CC(C5OC45)C3C1(Cl)C2(Cl)Cl (stereo unspecified) [Dieldrin] was tested, and the Renilla luciferase signal (concentration: 0.1 uM) was 1.01, the Renilla luciferase signal (concentration: 1 uM) was 0.977 and the Renilla luciferase signal (concentration: 10 uM) was 1.07. The Renilla luciferase signal (concentration: 100 uM) was 0.829.
CC(C)(O)C(=O)Nc1ccc([N+](=O)[O-])c(C(F)(F)F)c1 [Hydroxyflutamide] was tested, and the Renilla luciferase signal (concentration: 0.1 uM) was 0.949, the Renilla luciferase signal (concentration: 1 uM) was 0.928 and the Renilla luciferase signal (concentration: 10 uM) was 0.775. For the same molecule, the Renilla luciferase signal (concentration: 100 uM) was 0.129.
O=C(O)c1nc(Cl)ccc1Cl [Clopyralid] gave a Renilla luciferase signal (concentration: 0.01 uM) of 0.962, a Renilla luciferase signal (concentration: 0.1 uM) of 0.828 and a Renilla luciferase signal (concentration: 1 uM) of 0.985. The Renilla luciferase signal (concentration: 10 uM) was 1 and the Renilla luciferase signal (concentration: 100 uM) was 1.8.
With O=C(Nc1ccccc1)c1ccccc1I [Benodanil] the Renilla luciferase signal (concentration: 0.1 uM) was 0.942, the Renilla luciferase signal (concentration: 1 uM) was 0.924 and the Renilla luciferase signal (concentration: 10 uM) was 0.913. The Renilla luciferase signal (concentration: 100 uM) was 0.739.
O=C(NC(=O)c1cc(F)c(F)cc1Cl)Nc1cc(F)ccc1N1CCC(C(=O)O)CC1 gave a Renilla luciferase signal (concentration: 0.1 uM) of 0.8, a Renilla luciferase signal (concentration: 1 uM) of 0.813 and a Renilla luciferase signal (concentration: 10 uM) of 0.797. For the same molecule, the Renilla luciferase signal (concentration: 100 uM) was 0.641.
Work on CCC(C)(C)c1ccc(O)c(C(C)(C)CC)c1 [2,4-Bis(2-methylbutan-2-yl)phenol] yielded a Renilla luciferase signal (concentration: 0.1 uM) of 1.05, a Renilla luciferase signal (concentration: 1 uM) of 1.07 and a Renilla luciferase signal (concentration: 10 uM) of 0.955. The Renilla luciferase signal (concentration: 100 uM) was 1.13.
